Among the data in PubChem BioAssay (NCATS) are Potency values, retold here.

Records with an inconclusive call do not appear. Calls of active or inactive are those of the source. Unless noted, calls follow the shape of the full dose curve.

Assay [1] in a line: qHTS for Inhibitors of the Functional Ribonucleoprotein Complex (vRNP) of Lassa (LASV) Arenavirus: Viability assay - alamar blue signal for LASV Primary Screen (AID 1347083; calls by dose curve; tested in HEK293 reporter line; also: nearly all actives have a fitted effect of over 80% in size). Background: qHTS replaces the single test concentration by a dilution series.
Assay [2] is described as follows: qHTS for Inhibitors of the Functional Ribonucleoprotein Complex (vRNP) of Lymphocytic Choriomeningitis Arenaviruses (LCMV): Viability assay - alamar blue signal for LCMV Primary Screen (AID 1347085; calls by dose curve; tested in HEK293 reporter line; also: nearly all actives have a fitted effect of over 80% in size).
For assay [3], the target named is Nucleoprotein (Lymphocytic choriomeningitis virus (strain Armstrong)) (UniProt P09992). Briefly: qHTS for Inhibitors of the Functional Ribonucleoprotein Complex (vRNP) of Lymphocytic Choriomeningitis Arenaviruses (LCMV): LCMV Primary Screen - GLuc reporter signal (AID 1347086). Also: nearly all actives have a fitted effect of over 70% in size.
The nature of assay [4]: qHTS of pediatric cancer cell lines to identify multiple opportunities for drug repurposing: Primary screen for TC32 cells (AID 1347089; active = well fitted cell-killing curve with a large enough effect; also: nearly all actives have a fitted effect of over 60% in size). The essentials:
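TC32 cells, 500-1,000/well in growth medium, compound-treated 48 h at 37 °C; viability from CellTiter-Glo luminescence. Primary screen: MIPE 11-point (0.78 nM–46 µM final), NPC 8-point (0.59 nM–46 µM final); confirmatory at 11-point dilutions.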

A short description of assay [5]: qHTS of pediatric cancer cell lines to identify multiple opportunities for drug repurposing: Primary screen for DAOY cells (AID 1347090; active = well fitted cell-killing curve with a large enough effect; also: nearly all actives have a fitted effect of over 55% in size). The essentials: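 Viability measured as metabolically active cells via CellTiter-Glo luminescence following 48 hours of compound exposure, 11-point dilutions in confirmatory testing. 500-1,000 cells/well plated 5 hours before dosing; controls were DMSO and 2.3 µM bortezomib.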
Potency is read from the fitted curve at half-maximal effect.

Chain of Nucleoprotein (Lymphocytic choriomeningitis virus (strain Armstrong)) (P09992 whole entry, looked up): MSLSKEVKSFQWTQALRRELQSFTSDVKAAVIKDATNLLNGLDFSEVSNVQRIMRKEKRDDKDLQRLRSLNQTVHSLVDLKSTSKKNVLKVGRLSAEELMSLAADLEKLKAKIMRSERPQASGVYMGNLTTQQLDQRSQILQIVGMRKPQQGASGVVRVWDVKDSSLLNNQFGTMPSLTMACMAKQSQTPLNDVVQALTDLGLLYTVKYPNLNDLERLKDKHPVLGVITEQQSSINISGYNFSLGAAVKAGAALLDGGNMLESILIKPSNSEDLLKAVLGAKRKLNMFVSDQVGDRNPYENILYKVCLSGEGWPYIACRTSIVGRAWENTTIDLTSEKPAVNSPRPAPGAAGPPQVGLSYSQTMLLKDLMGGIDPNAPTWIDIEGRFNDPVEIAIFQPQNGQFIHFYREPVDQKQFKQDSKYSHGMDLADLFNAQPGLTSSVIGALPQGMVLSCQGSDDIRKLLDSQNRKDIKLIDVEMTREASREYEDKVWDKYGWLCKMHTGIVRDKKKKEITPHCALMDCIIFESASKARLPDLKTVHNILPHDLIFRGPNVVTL

Take `CCNC(=O)CC1N=C(c2ccc(Cl)cc2)c2cc(OC)ccc2-n2c(C)nnc21` (stereo not given): the Potency in assay [1] was 7.69 µM (active); in assay [2], 1.53 µM (active); in assay [3], 2.43 µM (active). Further, in assay [4], the Potency entry was “inactive”.
For the compound `Cc1nc2cnc3ccc(C#Cc4cccnc4)cc3c2n1-c1ccc(C(C)(C)C#N)cc1`, the Potency in assay [1] was 0.0432 µM (active); in assay [2] it was 0.109 µM (active); in assay [3] it was 0.109 µM (active).
Take `Cc1cn2c(-c3cn[nH]c3)cnc2c(Nc2ccc(C(=O)N3CCNCC3)cc2F)n1`: the Potency in assay [1] is 3.85 µM (active); in assay [2] it was 1.93 µM (active); in assay [3] it was 2.73 µM (active).
Take `O=C(C=Cc1cccc(S(=O)(=O)Nc2ccccc2)c1)NO`: the Potency in assay [1] was 25 µM (active); in assay [2], 39.5 µM (active). Moreover, in assay [3], the Potency result was “inactive”.
With `CC(C)CC(=O)Nc1n[nH]c2c1CN(C(=O)C1CCN(C)CC1)C2(C)C`, the Potency result in assay [1], in assay [2] and in assay [3] was “inactive” throughout.
Consider `O=C(NCCCNc1nc(Nc2cccc(NC(=O)N3CCCC3)c2)ncc1I)c1cccs1`, for which the figures for the Potency in assay [1] and in assay [2] were 3.85 µM (active) and 34.3 µM (active), respectively. In addition, the Potency entry in assay [3] was “inactive”.
`CO[C@@H]1[C@H](N(C)C(=O)c2ccccc2)C[C@H]2O[C@]1(C)n1c3ccccc3c3c4c(c5c6ccccc6n2c5c31)C(=O)NC4`: the Potency in assay [1] was 3.06 µM (active). Moreover, the Potency result in assay [3] was “inactive”.
Take `c1cc2c(cc1[C@H]1OC[C@H]3[C@H]1CO[C@H]3c1ccc3c(c1)OCO3)OCO2`: the Potency result in assay [1], in assay [2], in assay [3], in assay [4] and in assay [5] was “inactive” in each case.
On to `OCCn1cc(-c2ccc3c(c2)CCC3=NO)c(-c2ccncc2)n1`, for which the Potency in assay [1] was 10.9 µM (active); in assay [2] it was 1.72 µM (active); in assay [3], 7.69 µM (active).
In the same order, the values of `O=C(Nc1ccc(Oc2ccc(Cl)cc2)c(Cl)c1)c1cc(I)cc(I)c1O` are “inactive”, “inactive” and “inactive”.
As for `COc1ccccc1[C@H](c1cccc2ccccc12)[C@@](C)(C#N)C(=O)N1CCC(c2cccc(C(F)(F)F)c2)CC1`, the Potency in assay [1] is 21.7 µM (active). Besides, the Potency result in assay [3] was “inactive”.
With `CCOc1cc(C=C2C(=O)N(c3ccccc3)N=C2C)cc(Cl)c1OCC(=O)OC`, the Potency in assay [2] was 7.69 µM (active).
With `O=C(Nc1cc(C(F)(F)F)cc(C(F)(F)F)c1)c1cc(Cl)ccc1O`, in assay [2], the Potency was 2.43 µM (active).
For the compound `CN1[C@H]2CC(O)C[C@H]1[C@H]1O[C@H]12` (stereo not given in full), the Potency in assay [1] was 27.3 µM (active). Besides, the Potency entry in assay [4] is “inactive”.
For the compound `CC1=C(O)C(=O)C=C2C1=CC=C1[C@@]2(C)CC[C@@]2(C)[C@@H]3C[C@](C)(C(=O)O)CC[C@]3(C)CC[C@]12C`, the Potency was 19.3 µM (active) in assay [1], 7.69 µM (active) in assay [3], 7.39 µM (active) in assay [4] and 0.935 µM (active) in assay [5].
For the compound `CCc1cc(-c2n[nH]c(C)c2-c2ccc3c(c2)OCCO3)c(O)cc1O`, the Potency in assay [2] was 6.85 µM (active).
For the compound `CCCS(=O)(=O)Nc1ccc(F)c(C(=O)c2c[nH]c3ncc(-c4ccc(Cl)cc4)cc23)c1F`, the Potency result in assay [3] was “inactive”.
As for `CC=C(C)C(=O)O[C@H]1C(C)=C2[C@@H]3OC(=O)[C@@](C)(O)[C@@]3(O)[C@@H](OC(=O)CCC)C[C@](C)(OC(C)=O)[C@@H]2[C@@H]1OC(=O)CCCCCCC`, the values for the Potency in assay [1] and in assay [5] were 0.769 µM (active) and 0.469 µM (active), respectively.
In the case of `COc1cc2c(cc1OC)CN(CCc1ccc(NC(=O)c3cccc4c(=O)c5cccc(OC)c5[nH]c34)cc1)CC2`, the Potency result in assay [2] and in assay [3] was “inactive” in each case.
On to `C=CCC1=C(C)C(OC(=O)C2C(C=C(C)C)C2(C)C)CC1=O` (stereo not given), for which the Potency entry in assay [1] and in assay [4] was “inactive” in each case.
Consider `O=S(=O)(F)Cc1ccccc1`, for which the Potency in assay [1] is 1.53 µM (active). The Potency result in assay [3], in assay [4] and in assay [5] was “inactive” in each case.
For the compound `Nc1ccc([N+](=O)[O-])cc1O`, the Potency entry in assay [2] and in assay [3] was “inactive” throughout.
`CCOC(=O)c1c(C(C#N)=CN)c2ccc(Cl)c(Cl)c2n1C`: the Potency in assay [1] was 10.9 µM (active). In addition, the Potency result in assay [3] and in assay [4] was “inactive” throughout.
With `c1ccc2c(CCNc3ccc(Nc4ccncc4)cc3)c[nH]c2c1`, the Potency is 17.2 µM (active) in assay [2] and 21.7 µM (active) in assay [3].
For the compound `C=C[C@@H]1CN2CCC1C[C@@H]2[C@@H](O)c1ccnc2ccccc12` (stereo not given in full), the Potency in assay [3] is 38.5 µM (active). For the same compound, the Potency result in assay [4] is “inactive”.
Turning to `COc1ccc(C(=O)c2c(C)n(CCN3CCOCC3)c3cc(I)ccc23)cc1`, the Potency result in assay [2], in assay [3] and in assay [4] was “inactive” throughout. In addition, in assay [5], the Potency was 18.7 µM (active).
Consider `CC(C)(C)c1[nH]cnc1C=c1[nH]c(=O)c(=Cc2ccccc2)[nH]c1=O`, for which the Potency in assay [2] was 0.0079 µM (active); in assay [3] it was 0.0314 µM (active).
Take `CC(O)=C(C#N)C(=O)Nc1ccc(C(F)(F)F)cc1`: the Potency in assay [3] is 19.3 µM (active).
Still for that read-out and setting: the value for `Cc1ccc(N)cc1O` was “inactive”.
`COC(=O)c1ccc2c(C(=Nc3ccc(N(C)C(=O)CN4CCN(C)CC4)cc3)c3ccccc3)c(O)[nH]c2c1`: the Potency in assay [2] was 27.3 µM (active). The Potency result in assay [3] was “inactive”.
For `O=C(O)c1ccc(O)c2ncc(N3CCOCC3)cc12`, the Potency in assay [2] was 48.5 µM (active).
As to `O=C(Oc1ccc([N+](=O)[O-])cc1)N1CCN(Cc2cccc(Oc3ccccc3)c2)CC1`, the Potency in assay [1] was 24.3 µM (active); in assay [3], 6.85 µM (active). Further, the Potency result in assay [4] was “inactive”.
On to `O=c1[nH]c2ccccc2n1C1CCN(Cc2ccc(-c3[nH]c4cc5ncnc5cc4nc3-c3ccccc3)cc2)CC1`, for which the Potency result in assay [2], in assay [3], in assay [4] and in assay [5] was “inactive” each time.
For `CC(C)(O)C(=O)Nc1ccc([N+](=O)[O-])c(C(F)(F)F)c1`, in assay [4], the Potency entry is “inactive”. In addition, in assay [5], the Potency was 18.7 µM (active).
Consider `CC(=O)[O][Hg][c]1ccccc1`, for which the values for the Potency in assay [4] and in assay [5] were 1.87 µM (active) and 1.68 µM (active), respectively.
